Laboratory results: PubChem BioAssay AID651724 (National Center for Advancing Translational Sciences (NCATS), 2012)
Screen size: about 340,000 compounds; about 1,700 (0.5%) were called active. Inconclusive results (about 2%) are left out. Cut-off read from the data, not from the text of the source: active = activity change below about -65%; inconclusive = mostly about -30% to -63%; inactive = weaker than that. Shown is part of a subset that was picked to be rich in actives.

Test system: CtBP / adenovirus E1A interaction (AlphaScreen)
Test: qHTS Assay for Inhibitors of the CtBP/E1A Interaction
Settings: AlphaScreen GST-E1A/His-CtBP binding, 1536-well; active compounds read low
Summary of the method: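 Steps: dispense buffer (Tris pH 8.0, NaCl 300 mM, TCEP 1 mM, BSA, Tween 20); add 5X protein mix (GST-E1A, His-CtBP, 125 nM each); pin 23 nL compound; 2 h at 37 °C, dark; add 5X beads (50 ug/mL); 1 h; read.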
% is set by controls: 0 for no effect and ±100 for the full control effect.

Activity change, inactive:
COc1ccc(C(C(=O)NCc2ccccc2)n2c(=O)c(-c3ccccc3)nc3ccccc32)cc1 (configuration not stated) 0%, Cc1cc(Nc2ccc(C(=O)N3CCCCC3)cc2)c2cccc(C)c2n1 1.83%, COc1cccc(-c2cc3nc(NCCOc4ccccc4Cl)n(C)c(=O)c3s2)c1 3.25%, COc1ccc2ccccc2c1/C=N/NC(=O)c1cc(C)[nH]n1 -8.94%, CC(C)C[C@@H](COCc1ccc(Cl)cc1)N1CCN(C(=O)c2ccc(Cl)cc2Cl)CCC1=O 0%, O=C(CSc1nnc(-c2ccncc2)o1)Nc1cccc(Cl)c1 6.8%, COc1ccc(Cl)cc1-c1cc(C(=O)Nc2cc(OC)c(OC)c(OC)c2)[nH]n1 4%, CC1(C(=O)NS(=O)(=O)c2ccccc2)CCN1C(=O)Cc1ccc(-c2ccccc2)cc1 (configuration not stated) 1.02%, CCCCn1nnnc1C(c1cc2ccccc2o1)N(C)Cc1ccc(Cl)c(Cl)c1 (configuration not stated) 13.3%, Cc1nn(Cc2ccc(Cl)cc2)c(Cl)c1/C=N/NC(=O)c1cccnc1 -0.89%, Cc1ccc(NC(=O)CSc2nnc(CNC(=O)c3ccccc3F)o2)cc1Cl -15.1%, COc1ccc(NC(=O)C2Cc3c(-c4ccc(Cl)cc4)ccnc3O2)cc1 (configuration not stated) 1.32%, O=C(Nc1ccccc1)/C(=C\c1ccco1)NC(=O)c1ccco1 0.317%, COc1ccc(C=C2CCC3C(CCCC34OCCO4)C2=O)cc1 (configuration not stated) -0.25%, CCCC/C=C/c1cccc2nncn12 2.58%, O=C(COC(=O)c1ccccn1)NNC(=O)c1ccc(Br)cc1 -15.7%, C#Cc1ccc(NC(=O)C2(C)CCN2C(=O)Cc2ccc(-c3ccccc3)cc2)cc1 (configuration not stated) 0.392%, O=Nc1c(O)cc(O)c2ccccc12 -6.15%, Cc1c(NC(=O)COC(=O)/C=C/c2cccc(F)c2)c(=O)n(-c2ccccc2)n1C 0.516%, O=C(CSc1nc2cccc(F)c2c(=O)n1-c1ccccc1)Nc1ccc2c(c1)CCC2 8.09%, CN(C)CCNC(=O)c1ccc(-c2cn3c(-c4ccc(Oc5ccccc5)cc4)cnc3cn2)cc1 -7.14%, Cc1cccc(C)c1NC(=S)N1CCCCCC1 3.43%, CCOC(=O)N1CCN(C(=O)CSc2nc(=O)n3cccc(C)c3n2)CC1 -4.84%, CCN(CC)C(=O)C1=C(C)N(Cc2ccc(F)cc2)C(=O)C(CC(=O)NCc2cccc3ccccc23)C1 (configuration not stated) -2.72%, COC(=O)[C@@]12C[C@@H](CC(=O)N3CCC(c4ccccc4)CC3)C(=O)N(Cc3ccccc3)C1=CCC(C)(C)C2 0.365%, O=C(COc1ccccc1F)NC1CC1 8.72%, O=C(NCCOc1ccccc1)c1ccccc1F 0.486%, Cc1ccc(C(=O)O)cc1NC(=O)c1ccc(Cn2nc(C)c(Cl)c2C)o1 0%, COc1ccccc1-c1cc2nc(NCc3cccc(Cl)c3)ccn2n1 3.38%, CC(O)(c1cccc(F)c1)c1nc(-c2ccc3c(c2)OCO3)cs1 (configuration not stated) 0.33%, O=Cc1cn(CCOc2ccc(F)cc2)c2ccccc12 0%, COc1cc(NC(=O)c2cc(-c3ccc(F)cc3OC(C)C)n[nH]2)cc(OC)c1OC -4.63%, CCCS(=O)(=O)NC(=O)C1(C)CCCN(C(=O)c2ccnc(Cl)c2)C1 (configuration not stated) -15.6%, Cc1ccccc1S(=O)(=O)NC(=O)C1(C)CCN1C(=O)C1(c2ccc(Cl)cc2)CC1 (configuration not stated) 9.59%, Cc1ccc(Nc2ncnc3c2cnn3C)c(C)c1 3.32%, COc1ccc(C(=O)NCC(=O)N/N=C/c2cccnc2)cc1 11.7%, COc1ccccc1N1CCN(/N=C/c2ccc(O)cc2O)CC1 -7.8%, O=C(NCCCc1ccccc1)C(=O)NCC1OCCN1S(=O)(=O)c1ccccc1 (configuration not stated) 22.6%, COc1cccc(NC(=S)NCc2ccccn2)c1 -9.96%, CCOC(=O)[C@]12CCCC=C1N(Cc1ccc3c(c1)OCO3)C(=O)[C@H](CC(=O)NCc1cccs1)C2 -17.2%, O=C(CSc1nc2ccccc2o1)N1CCN(c2ccc(Cl)cc2)CC1 -0.51%, O=C(COc1ccc(Cl)cc1Cl)N/N=C/c1ccccn1 -13%, Cc1ccc(NC(=O)c2nc[nH]c2C(=O)N[C@@H](CCCCNC(=O)OC(C)(C)C)C(=O)OC(C)(C)C)cc1 -1.82%, O=c1[nH][nH]c2c1[C@H](c1ccc(Cl)cc1)O[C@H](CCc1ccccc1)C2 1.98%, Nc1cccc(-c2cncc(N3CCN(Cc4ccccn4)CC3)n2)c1 1.71%, CC(=O)NC(c1cccc(F)c1)c1nc(-c2cccc(F)c2)cs1 (configuration not stated) 6.59%, Cc1nnc(N/N=C/C2CC=CCC2)[nH]c1=O (configuration not stated) -19.9%

Activity change, active:
COc1ccc(CC(=O)N/N=C(\C)c2ccccn2)cc1 -73.3%, Cc1cccc(-n2cnc(C(=O)NNC(=S)Nc3ccccc3)c2)n1 -91.7%, COc1ccc(CC(=O)NCC(=O)N/N=C/c2cc(Br)ccc2OC)cc1 -87.6%, Cc1cc(NC(=O)CSc2nnc(-c3ccc(Cl)s3)o2)no1 -93.2%, Cc1ccc(Nc2cc(C)nc3c(C)ccc([N+](=O)[O-])c23)cc1 -66.7%, O=C(CSc1nc2ccccc2o1)N/N=C/c1ccccc1C(=O)O -92.7%, O=c1nc2s/c(=C\c3ccco3)c(=O)n2nc1Cc1ccccc1 -81.2%, O=c1ccc2c(-c3ccccc3S(=O)(=O)O)c3ccc(O)c(O)c3oc-2c1O -78.5%, CCOc1ccc(-n2c(O)c(/C=N/Nc3nnc(C)c(=O)[nH]3)c3ccccc3c2=O)cc1 -92.9%, CC(NC(=O)c1ccco1)C(=O)Nc1nc(-c2ccccn2)cs1 (configuration not stated) -88.4%
